This is part of a sample that, as a whole, favours compounds with a hit. Of some 79,000 tested, about 15% had one in any assay. Values without a mark were called inactive. Calls of active or inactive are those of the source. Cut-off read from the data, not from the text of the source: active = growth inhibition above about 70%; inactive = the rest.

The nature of one test: NCI Yeast Anticancer Drug Screen. Data for the cln2 rad14 strain (AID 165).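 Note: 0% = growth equal to vehicle treated cultures.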 Particulars: S. cerevisiae cln2 rad14 strain, at 50.0 µM, active compounds read high. An outline of the steps: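 Strain: cln2 rad14 yeast, altered in cell cycle control and DNA damage repair. Read-out: growth inhibition vs vehicle.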
For `COc1ccc(C(=O)NNC(=O)c2ccc3ccccc3c2)cc1`, the growth inhibition is 9.95%. As for `C[N+]1(CC[N+]2(C)CCCC2c2cccnc2)CCCC1c1cccnc1` (stereo not given), the growth inhibition is -34.5%.

`CCCCC(O)CNc1ccccc1` (stereo not given): the growth inhibition was -5.75%. Still for that read-out and setting: as for `CC(C)=CC(=O)OC1C2C(C)C(=O)OC2C(O)C(C)C2C=CC(=O)C21C` (stereo not given), the figure is 16.9%; as for `CC(=O)N1C(=O)NC(=O)C1(C)c1cccs1` (stereo not given), -75.1%. The same measure, in the same setting: as for `CCCCCCC(C)OC(C)=O` (stereo not given), the figure is -20%. Same read-out and setting: as for `O=C(c1ccc(Cl)cc1Cl)N(/N=C/C=C/c1ccccc1)c1nnc(-c2ccccc2)c(-c2ccccc2)n1`, the figure is 32.5%; as for `CC(C)(Cc1ccc(Cl)cc1)NC(N)=O`, 3.1%. In the case of `CC(C)c1cccc(C(C)C)c1NC(=O)OC1CCCCC1`, the growth inhibition is 20.2%. On the same count and under the same terms, with `O=C1c2ccccc2-c2cc(F)ccc21` the figure was -6.25%; with `O=C(/C=C/c1ccc2c(c1)OCO2)C1CC1`, 8.25%. Still for that read-out and setting: with `COC(=O)N/N=C/c1ccc(C)cc1` the figure was -37.9%. Same read-out and setting: with `C(=N\c1oc(-c2ccccc2)c(-c2ccccc2)c1-c1ccccc1)/c1ccccc1` the figure was 14.3%; with `Brc1ccncc1`, 3.35%.

As to `COc1ccc(NC(=O)COc2cc(Cl)c(Cl)cc2Cl)cc1`, the growth inhibition was 11.9%. For the compound `O=CC(CO)CC(C=O)n1cnc2c(=O)[nH]cnc21` (stereo not given), the growth inhibition was 2.55%. The same measure, in the same setting: with `CCOC(=O)NCC(=O)NCC(=O)NCC(N)=O` the figure was -9.65%. The same measure, in the same setting: with `N=c1ccn(CC(O)COc2ccccc2)cc1` (stereo not given) the figure was 10.6%; with `CC1(C)[C@@H]2C[C@H]1C(Cc1cccc(C[C@H]3c4cc(-c5ccccn5)ncc4[C@H]4C[C@@H]3C4(C)C)c1)c1cc(-c3ccccn3)ncc12` (stereo not given in full), -7.7%. Turning to `CC(C)NCC(O)COc1c2ccccc2nc2ccccc12` (stereo not given), the growth inhibition was -1.65%. Same read-out and setting: as for `CC1(C)OS(=O)(=O)C=C1Br`, the figure is -16%; as for `CCCCOc1ccc(Nc2c(C(=O)O)cnc3cc4c(cc23)OCO4)cc1`, 5.4%; as for `COc1cc(CN(c2ccccc2C(=O)O)S(=O)(=O)c2ccc(C)cc2)ccc1[N+](=O)[O-]`, -19.6%. On the same count and under the same terms, as for `O=C(CCl)Nc1ccc(SSc2ccc(NC(=O)CCl)cc2)cc1`, the figure is 43.2%; as for `CCCCCCCCCC(=O)N/N=C/c1ccco1`, 44.9%.

The next test can be described thus: NCI Yeast Anticancer Drug Screen. Data for the bub3 strain (AID 167). Particulars: S. cerevisiae bub3 mutant strain, at 50.0 µM, active compounds read high. The gist of the method: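 Steps: expose the mutant yeast strain to compound; grow alongside vehicle-treated cultures; measure growth; express inhibition against the vehicle cultures.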
Regarding `CC1CCC2(OC1)OC1CC3C4CCC5CC(O)CCC5(C)C4CC(=O)OC3(C)C1C2C` (stereo not given), the growth inhibition is -25%. The same measure, in the same setting: as for `O=c1[nH]nc(SCc2ccccc2)c2nncn12`, the figure is 6.55%; as for `COC(=O)Nc1cccc(-c2nc3ccc(NC(=O)OC)cc3c(=O)n2-c2ccccc2)c1`, -15.8%.

Turning to `Cn1c(Nc2ccccc2)c([N+](=O)[O-])c(=O)n(C)c1=O`, the growth inhibition is -2.15%. On the same count and under the same terms, as for `COc1ccc2ccc3[nH]c4c(C)cnc(NCCCN(C)C)c4c3c2c1`, the figure is 45.9%. The same measure, in the same setting: with `O=C(CCc1nnc2s/c(=C\c3ccc(Cl)cc3Cl)c(=O)n12)Nc1cc(Cl)c(Cl)cc1Cl` the figure was 9.05%; with `N#Cc1c2c(c(N3CCCCC3)n3c1nc1ccccc13)CCC2`, 19.9%.

As for `C/C=C(/C)C(=O)O[C@H]1C[C@@H]2[C@@H](O)c3occ(C)c3C[C@]2(C)[C@@H](C)C1`, the growth inhibition was 90.8% (active).

In the case of `O=c1oc2ccccc2cc1S(=O)(=O)c1ccc(Cl)cc1`, the growth inhibition was -9.75%. The same measure, in the same setting: as for `N#CCN1CCOCCOCCN(CC#N)CCOCCOCC1`, the figure is 7.4%. The same measure, in the same setting: as for `O=C(NCc1ccccn1)c1ccccc1`, the figure is 17.1%; as for `Cc1cc(=O)[nH]c(NN2C(Cl)C(=O)C2c2ccc([N+](=O)[O-])cc2)n1` (stereo not given), 3.85%; as for `COC(=O)Nc1nc2c(OC)c(OC)c(OC)cc2[nH]1`, -18.6%. Turning to `CC(C)OP(=O)(OC(C)C)c1ccc2c(c1)OCCOCCOCCOCCO2`, the growth inhibition was -0.15%.

For the compound `CC(C)OP(=O)(OC(C)C)/C(N)=N/Nc1ccc([N+](=O)[O-])cc1`, the growth inhibition was -3.95%.

For the compound `COc1ccc(C(=O)NNC(=O)c2ccc3ccccc3c2)cc1`, the growth inhibition was 5.5%. Still for that read-out and setting: with `C[N+]1(CC[N+]2(C)CCCC2c2cccnc2)CCCC1c1cccnc1` (stereo not given) the figure was 28%; with `CCCCC(O)CNc1ccccc1` (stereo not given), 9.65%; with `CC(C)=CC(=O)OC1C2C(C)C(=O)OC2C(O)C(C)C2C=CC(=O)C21C` (stereo not given), 11.1%. Regarding `CC(=O)N1C(=O)NC(=O)C1(C)c1cccs1` (stereo not given), the growth inhibition was 2%. The same measure, in the same setting: as for `CCCCCCC(C)OC(C)=O` (stereo not given), the figure is -3.5%; as for `O=C(c1ccc(Cl)cc1Cl)N(/N=C/C=C/c1ccccc1)c1nnc(-c2ccccc2)c(-c2ccccc2)n1`, 2.2%; as for `CC(C)(Cc1ccc(Cl)cc1)NC(N)=O`, -44.1%. Take `CC(C)c1cccc(C(C)C)c1NC(=O)OC1CCCCC1`: the growth inhibition was -1.6%. With `O=C1c2ccccc2-c2cc(F)ccc21`, the growth inhibition was 17.6%. The same measure, in the same setting: with `O=C(/C=C/c1ccc2c(c1)OCO2)C1CC1` the figure was 27.7%; with `COC(=O)N/N=C/c1ccc(C)cc1`, -3.9%; with `C(=N\c1oc(-c2ccccc2)c(-c2ccccc2)c1-c1ccccc1)/c1ccccc1`, 4.2%.

In the case of `Brc1ccncc1`, the growth inhibition is -21.9%. The same measure, in the same setting: with `COc1ccc(NC(=O)COc2cc(Cl)c(Cl)cc2Cl)cc1` the figure was 3.9%; with `O=CC(CO)CC(C=O)n1cnc2c(=O)[nH]cnc21` (stereo not given), -9.45%. The same measure, in the same setting: with `CCOC(=O)NCC(=O)NCC(=O)NCC(N)=O` the figure was -25.1%; with `N=c1ccn(CC(O)COc2ccccc2)cc1` (stereo not given), 2.75%.

Consider `CC1(C)[C@@H]2C[C@H]1C(Cc1cccc(C[C@H]3c4cc(-c5ccccn5)ncc4[C@H]4C[C@@H]3C4(C)C)c1)c1cc(-c3ccccn3)ncc12` (stereo not given in full), for which the growth inhibition is 45.2%. The same measure, in the same setting: as for `CC(C)NCC(O)COc1c2ccccc2nc2ccccc12` (stereo not given), the figure is -20.1%.

Take `CC1(C)OS(=O)(=O)C=C1Br`: the growth inhibition was -8.4%. The same measure, in the same setting: with `CCCCOc1ccc(Nc2c(C(=O)O)cnc3cc4c(cc23)OCO4)cc1` the figure was -4.85%; with `COc1cc(CN(c2ccccc2C(=O)O)S(=O)(=O)c2ccc(C)cc2)ccc1[N+](=O)[O-]`, -4.5%. On the same count and under the same terms, with `O=C(CCl)Nc1ccc(SSc2ccc(NC(=O)CCl)cc2)cc1` the figure was 10.1%; with `CCCCCCCCCC(=O)N/N=C/c1ccco1`, 69.4%.

These data come from PubChem BioAssay (NCI).
